Shown are actives, neighbours in structure and some others; about 2% of the full set was active somewhere.
CR mimetic SO – lowers age-related superoxide in aged yeast cells; actives 0.18% (n = 330,000); AID 2690; superoxide response (% of plate mean), % at 10 µM; S. cerevisiae aged cells, superoxide DHE fluorescence; stronger effect = lower value;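 active means superoxide response under a set limit, about three screen SD below normal, cut at about 65% in these data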;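 further: yeast aged for seven days with compound at 30 °C before DHE staining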
Calb FLC – C. albicans growth modulation with fluconazole; growth inhibition, % (no concentration beside the values); C. albicans CaCi-2 (fluconazole-resistant clinical isolate) + fluconazole, Alamar Blue growth, 48 h; AID 1979; actives 0.57% (n = 300,000);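 active means growth inhibition above about 58% in most replicates, limit read from the data, passing the limit was not always enough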;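 further: all wells also contain fluconazole at 8 µg/ml as a sub-toxic cotreatment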
Platelet DG rel – modulates dense granule release in human platelets; human platelet-rich plasma, SFLLRN dense granule ATP release, luminescence; inhibition, %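 (compounds screened at 7.5 µM in platelet-rich plasma)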; actives 0.22% (n = 300,000);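 active means mean replicate score, as percent of positive control, at or above 50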
PolyA inhibitor – blocks polyadenylation in yeast reporter cells; S. cerevisiae SKY197-pL101 polyadenylation reporter, beta-gal luminescence; efflux-impaired pdr1/pdr3 knockout yeast; score 100 = 6 SD above DMSO; activity score, % at 12 µM; actives 0.02% (n = 300,000); AID 1875;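 active means lowest replicate activity score at least 50, where 100 means six control SD above control mean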;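 further: yeast exposed to compound for 9 h at 30 °C; higher score means more reporter readthrough which indicates perturbed polyadenylation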
SKKanGAS inh – inhibitors of SKKanGAS S. pyogenes growth in kanamycin (SK-promoter or general growth effect) | BacTiter-Glo, 6 h | inhibition, % at 7.5 µM | actives 1.3% (n = 300,000) | AID 1662;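 active means mean replicate score, as percent of positive control median, at least 50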;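 further: strain carries kanamycin resistance gene driven by streptokinase promoter and grows in 40 µg/ml kanamycin; loss of luminescence reflects streptokinase promoter inhibition or plain growth inhibition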
A number is an active result.

`C/C(=N\NC(=O)c1ccccc1O)C1C(=O)c2ccccc2C1=O` gave CR mimetic SO inactive, Calb FLC inactive, Platelet DG rel inactive, PolyA inhibitor inactive and SKKanGAS inh 52.
`O=[N+]([O-])c1ccc(Nc2nc(N/N=C/c3cccc(F)c3)nc(N3CCCC3)n2)cc1` gave CR mimetic SO inactive, Calb FLC inactive, Platelet DG rel inactive, PolyA inhibitor inactive and SKKanGAS inh inactive.
`Cc1nn2c(COc3ccc(NC(=O)c4ccccc4)cc3)nnc2c2ccccc12` gave CR mimetic SO inactive, Calb FLC inactive, Platelet DG rel inactive, PolyA inhibitor inactive and SKKanGAS inh 94.
For O=C(Oc1coc(CSc2ncccn2)cc1=O)c1cccc([N+](=O)[O-])c1 the results were CR mimetic SO inactive, Calb FLC inactive, Platelet DG rel inactive, PolyA inhibitor inactive and SKKanGAS inh inactive.
COCCNC(=O)C(c1ccc(C)o1)N(CCOC)C(=O)Cn1nnc2ccccc21 (stereo unspecified) was read as CR mimetic SO inactive, Calb FLC 81.6, Platelet DG rel inactive, PolyA inhibitor inactive and SKKanGAS inh inactive.
CCN1CCCC1CNC(=O)c1cc([N+](=O)[O-])c(N(C)C)cc1OC (stereo unspecified) was read as CR mimetic SO inactive, Calb FLC inactive, Platelet DG rel inactive, PolyA inhibitor inactive and SKKanGAS inh inactive.
`COc1ccc(S(=O)(=O)N2CCN(C(=O)c3ccco3)CC2)cc1C(C)(C)C` gave CR mimetic SO inactive, Calb FLC inactive, Platelet DG rel inactive, PolyA inhibitor inactive and SKKanGAS inh inactive.
For Cc1cccc(Cc2cnc(N3C(=N)SC(c4ccccc4)C3=O)s2)c1 (stereo unspecified) the results were CR mimetic SO inactive, Calb FLC inactive, Platelet DG rel inactive, PolyA inhibitor inactive and SKKanGAS inh 106.
`Cc1ccc(-c2[nH]nc(N)c2N=Nc2ccccc2C)cc1` gave CR mimetic SO inactive, Calb FLC inactive, Platelet DG rel inactive, PolyA inhibitor inactive and SKKanGAS inh 75.
Cc1ccc(S(=O)(=O)/N=C2\C=C(Nc3cccc(C(=O)O)c3)C(=O)c3ccccc32)c(C)c1 was read as CR mimetic SO inactive, Calb FLC inactive, Platelet DG rel inactive, PolyA inhibitor inactive and SKKanGAS inh 69.
`O=C(NN1CCOCC1)c1ccc(Cl)cc1[N+](=O)[O-]` gave CR mimetic SO inactive, Calb FLC inactive, Platelet DG rel inactive, PolyA inhibitor inactive and SKKanGAS inh inactive.
`Cc1cccc(NC(=O)CCS(=O)(=O)c2ccc(Cl)cc2)c1` gave CR mimetic SO inactive, Calb FLC inactive, Platelet DG rel inactive, PolyA inhibitor inactive and SKKanGAS inh inactive.
`O=C1NC[C@@H](Cc2cccc3ccccc23)N(CCCCC2CCCCC2)C1=O` gave CR mimetic SO inactive, Calb FLC inactive, Platelet DG rel inactive, PolyA inhibitor inactive and SKKanGAS inh 82.
Screening CCOC(=O)c1c(-c2ccco2)csc1NC(=O)COC(=O)c1cnc(C)cn1 returned CR mimetic SO inactive, Calb FLC inactive, Platelet DG rel inactive, PolyA inhibitor inactive and SKKanGAS inh inactive.
Screening Cc1ccccc1-n1cnc2cc(NCc3cccs3)ccc21 returned CR mimetic SO inactive, Calb FLC inactive, Platelet DG rel inactive, PolyA inhibitor inactive and SKKanGAS inh 49.9.
`CCC1(C)Cc2c(sc3nc(SC)[nH]c(=S)c23)CO1` (stereo unspecified) gave CR mimetic SO inactive, Calb FLC inactive, Platelet DG rel inactive, PolyA inhibitor inactive and SKKanGAS inh 85.
For CCCCc1nc(N2CCN(C(=O)c3ccco3)CC2)c(C#N)c2c1CCCC2 the results were CR mimetic SO inactive, Calb FLC inactive, Platelet DG rel inactive, PolyA inhibitor inactive and SKKanGAS inh 97.1.
For Cc1ccccc1N=Nc1c(O)n(C)c2ccccc12 the results were CR mimetic SO inactive, Calb FLC inactive, Platelet DG rel inactive, PolyA inhibitor inactive and SKKanGAS inh inactive.
O=C(CCS(=O)(=O)Cc1ccccc1)Nc1nnc(C(F)(F)F)s1 was read as CR mimetic SO inactive, Calb FLC 82.9, Platelet DG rel inactive, PolyA inhibitor inactive and SKKanGAS inh inactive.
For Cc1ccccc1OCC(=O)Nc1ccccc1NC(=O)c1ccco1 the results were CR mimetic SO inactive, Calb FLC inactive, Platelet DG rel inactive, PolyA inhibitor inactive and SKKanGAS inh inactive.
O=C(NN1C(=O)NC2(CCCCC2)C1=O)c1ccc(Cl)c(Cl)c1 was read as CR mimetic SO inactive.
Screening COc1ccc(/C=C/C(=O)NC(=S)NNC(=O)c2cccnc2)cc1 returned CR mimetic SO inactive, Calb FLC inactive, Platelet DG rel inactive, PolyA inhibitor inactive and SKKanGAS inh 60.
CN1CCN(c2ccc(-c3ccc4ccccc4n3)cc2)CC1 was read as Calb FLC inactive, Platelet DG rel 79, PolyA inhibitor inactive and SKKanGAS inh inactive.
For CCOC(=O)C1=C(C)NC2=C(C(=O)c3ccccc32)C1c1ccc([N+](=O)[O-])o1 (stereo unspecified) the results were CR mimetic SO inactive, Calb FLC inactive, Platelet DG rel inactive, PolyA inhibitor inactive and SKKanGAS inh 57.
`O=C(Oc1ccc(-c2cnc3ccccc3n2)cc1)c1cccc([N+](=O)[O-])c1` gave CR mimetic SO inactive, Calb FLC inactive, Platelet DG rel inactive, PolyA inhibitor inactive and SKKanGAS inh inactive.
For C/C(=N\Nc1ncc(Cl)cc1Cl)c1ccccn1 the results were Calb FLC 98, Platelet DG rel inactive, PolyA inhibitor inactive and SKKanGAS inh 58.
Screening COc1cc(/C=N/NC(=O)c2ccncc2)ccc1OC(=O)c1ccccc1Cl returned CR mimetic SO inactive, Calb FLC inactive, Platelet DG rel inactive, PolyA inhibitor inactive and SKKanGAS inh inactive.
For COc1ccc(C(=O)c2oc3nc(C)cc(C)c3c2N)cc1 the results were CR mimetic SO inactive, Calb FLC inactive, Platelet DG rel inactive, PolyA inhibitor inactive and SKKanGAS inh inactive.
`O=C(CN1CCN(c2ccc(O)cc2)CC1)NC(c1ccccc1)c1ccccc1` gave CR mimetic SO inactive, Calb FLC 114.2, Platelet DG rel inactive, PolyA inhibitor inactive and SKKanGAS inh inactive.
Cc1[nH]c2ccccc2c1C(=O)CSc1n[nH]c(N)n1 was read as CR mimetic SO inactive, Calb FLC inactive, Platelet DG rel inactive, PolyA inhibitor inactive and SKKanGAS inh inactive.
`C=C(C)C1Cc2c(C)nn(-c3nc(C)cc(C)n3)c2C1` (stereo unspecified) gave CR mimetic SO inactive, Calb FLC inactive, Platelet DG rel inactive, PolyA inhibitor inactive and SKKanGAS inh 55.5.
`CCNC(=S)NNC(=O)c1cc(-c2cccc(C)c2)nc2ccccc12` gave CR mimetic SO inactive, Calb FLC 116, Platelet DG rel inactive, PolyA inhibitor inactive and SKKanGAS inh inactive.
`CSCc1cc(N(C)c2ccccc2)nc(-c2ccccc2)n1` gave CR mimetic SO inactive, Calb FLC inactive, Platelet DG rel inactive, PolyA inhibitor inactive and SKKanGAS inh inactive.
`O=C(NCc1ccc2c(c1)OCO2)c1nc(Cn2cc([N+](=O)[O-])cn2)no1` gave CR mimetic SO inactive, Calb FLC inactive, Platelet DG rel inactive, PolyA inhibitor inactive and SKKanGAS inh inactive.

Compound activity (PubChem)
